AGP1-GFP MLPCN – modulators of TOR pathway AGP1-GFP in S. cerevisiae | GFP response vs DMSO, % at 10 µM | S. cerevisiae AGP1-GFP multiplex flow cytometry, 3 h; GFP as percent of DMSO wells | hit rate 0.02% among 320,000;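 active = GFP response relative to DMSO above a set limit, near screen average plus 3 SD, cut at about 150% in these data; inconclusive = fewer than 70 cells counted for the yeast strain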;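 note: median GFP channel fluorescence of the gated AGP1 strain per well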
RPL19A TOR yeast – yeast TOR pathway RPL19A-GFP modulation; hit rate 0.3% among 330,000; S. cerevisiae RPL19A-GFP strain, flow cytometry, 3 h; active compounds read low; percent response vs DMSO, % at 10 µM;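 active = percent response vs DMSO below 50%; inconclusive = fewer than 70 events counted for the yeast strain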;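 note: median channel GFP fluorescence of the barcoded RPL19A-GFP strain; lower means less RPL19A-GFP as with rapamycin TOR inhibition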
MEP2-GFP yeast – yeast TOR pathway MEP2-GFP modulation; S. cerevisiae MEP2-GFP strain, flow cytometry GFP, 3 h; 100% = DMSO control level; GFP response vs DMSO, % at 10 µM; hit rate 0.51% among 330,000;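 active = GFP response versus DMSO above a set limit, roughly screen mean plus 3 SD, cut at about 180% in these data; inconclusive = fewer than 70 cells counted for a yeast strain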;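 note: median GFP fluorescence of the barcode-gated MEP2-GFP cells per well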
LAP4 TOR yeast – yeast TOR pathway LAP4-GFP modulation | hit rate 0.34% among 320,000 | GFP response vs DMSO, % at 10 µM | S. cerevisiae LAP4-GFP multiplex, flow cytometry GFP, 3 h; median GFP as percent of DMSO wells;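 active = GFP response vs DMSO above a set limit, about the screen mean plus 3 SD, cut at about 150% in these data; inconclusive = under 70 cell events counted for the yeast strain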
CIT2-GFP yeast – alters CIT2-GFP fluorescence in TOR pathway yeast screen; hit rate 0.065% among 320,000; AID 2029; S. cerevisiae CIT2-GFP strain, flow cytometry, 3 h; 100 means same as DMSO wells; GFP response vs DMSO, % at 10 µM;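 active = GFP response relative to DMSO above a set limit, near the screen mean plus 3 SD, cut at about 150% in these data; inconclusive = Fewer than 70 cells measured for a yeast strain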;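 note: ratio of well median GFP fluorescence to mean of DMSO wells on the plate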
Myeloid diff MLP – compounds promoting myeloid differentiation; hit rate 1% among 360,000; calls only at 10 µM; ER-HoxA9 myeloid progenitors, lysozyme-GFP differentiation, flow cytometry; AID 624256;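 active = normalized GFP-positive differentiation at or above the plate's own cutoff, the solvent-only control mean plus 3 SD; inconclusive = no clear call, values can overlap the other calls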;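 note: cells exposed to compound for four days before flow analysis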
Numbers stand for hits; 0 = inactive; ? = inconclusive; - = no result shown; + = active, no number; [ ] = remark or other dose. Hits are enriched below; roughly 1.8% of the tested compounds scored in any of these assays.

SMILES | AGP1-GFP MLPCN | RPL19A TOR yeast | MEP2-GFP yeast | LAP4 TOR yeast | CIT2-GFP yeast | Myeloid diff MLP
CCN(CC)S(=O)(=O)c1ccc(N2Cc3ccccc3C2=N)cc1 | 0 | 0 | 0 | 0 | 0 | +
O=C(NCC(c1ccco1)N1CCCC1)c1ccc(Cl)c(S(=O)(=O)N2CCc3ccccc32)c1 (configuration not stated) | 0 | 0 | 0 | 0 | 0 | +
Cc1cc(C)c(C)c(S(=O)(=O)N2CCN(C(=O)c3ccccc3OCc3c(C)noc3C)CC2)c1C | 0 | 0 | 0 | 0 | 0 | 0
COC(=O)C1=C(N)Oc2cc(C)n(CC3CCCO3)c(=O)c2C1c1ccccc1OC (configuration not stated) | ? | 0 | 247[may fluoresce violet] | 0 | ? | 0
Cc1c(Nc2nc3ccccc3nc2NS(=O)(=O)c2cccc(Cl)c2)c(=O)n(-c2ccccc2)n1C | 0 | 0 | 0 | 0 | 0 | 0
O=C(CN1C(=O)C(=O)N(Cc2ccccc2)C1=O)Nc1ccc(F)c(Cl)c1 | 0 | 0 | 0 | 0 | 0 | 0
CCOC(=O)COn1c(=O)c[n+]([O-])c2ccccc21 | 0 | 0 | 0 | 0 | 0 | +
Cc1cc(C)n2c(SCC(=O)NCc3ccco3)nnc2n1 | 0 | 0 | 0 | 0 | 0 | 0
Fc1ccc(-c2n[nH]c(=S)n2-c2ccc3c(c2)OCCO3)cc1 | 0 | 0 | 0 | 0 | 0 | 0
CCOC(=O)c1cc2c(=O)n3ccccc3nc2n(CCCOC)c1=NC(=O)C(C)(C)C | 0 | 0 | 0 | 0 | 0 | 0
Cc1ccc(C(=O)/C=C/c2ccc(Br)cc2)o1 | 0 | 0 | 0 | 0 | 0 | +
Cc1cc(-c2cccs2)c2c(N)c(C(=O)c3ccc4c(c3)OCO4)sc2n1 | 0 | 0 | 0 | 0 | 0 | +
CCC1CCCCN1C(=O)CSC1=NN2CCCC(=O)N=C2S1 (configuration not stated) | 0 | 0 | 0 | 0 | 0 | 0
CC1(C)C=C2C(=NN(c3ccccc3)C(N)=C2C#N)CO1 | 0 | 0 | 0 | 0 | 0 | +
Nc1cccc(P(=O)(c2ccccc2)c2ccccc2)c1 | 0 | 0 | 0 | 0 | 0 | 0
N#CC(C#N)=c1ccc2c(c1)NC1(CCCCC1)N=2 | 0 | - | 0 | 0 | 0 | +
CN(C)c1ccc(/C=C/c2ccc3ccccc3[n+]2C)cc1 | 0 | 0 | 0 | 0 | 0 | -
O=C(CN(C(=O)Cn1nnc(-c2ccccc2F)n1)c1cccc2c1CCCC2)NCc1ccccc1 | 0 | 0 | 0 | 0 | 0 | +
O=C(COC(=O)c1ccccc1OCc1ccc(Cl)cc1)NCC1CCCO1 (configuration not stated) | 0 | 0 | 0 | 0 | 0 | 0
CCCCn1c(N)c(N(CC(C)C)C(=O)C2=NN(c3ccccc3)C(=O)CC2)c(=O)[nH]c1=O | 0 | 0 | 0 | 0 | 0 | 0
O=C(NCc1ccccc1)C(Cc1ccccc1)NS(=O)(=O)c1cccc2nsnc12 (configuration not stated) | 0 | 0 | 0 | 0 | 0 | 0
CCOC(=O)C1Nc2ccccc2C2C(O)C(O)CC12 (configuration not stated) | 0 | 0 | 0 | 0 | 0 | +
Cc1c(C(=O)NCc2ccc(C(C)C)cc2)sc(=O)n1Cc1ccc(S(=O)(=O)N(C)C)cc1 | - | - | - | - | - | +
Cc1ccc(S(=O)(=O)NC(=O)Nc2c(C)n(C)n(-c3ccccc3)c2=O)cc1 | 0 | 0 | 0 | 0 | 0 | 0
COc1ccc(C(O)c2ncc(-c3cccc(F)c3)[nH]2)cc1F (configuration not stated) | - | - | - | - | - | 0
SMILES | AGP1-GFP MLPCN | RPL19A TOR yeast | MEP2-GFP yeast | LAP4 TOR yeast | CIT2-GFP yeast | Myeloid diff MLP
Cc1onc(-c2c(Cl)cccc2Cl)c1NC(=O)NNc1c(Cl)cncc1Cl | 0 | 0 | 205 | 0 | 0 | 0
N#Cc1ccc(-c2ccccc2)nc1SCC(=O)c1cccc(Cl)c1 | 0 | 0 | 0 | 0 | 0 | +
Cc1cc(/C=C2\SC(=S)N(C)C2=O)c(C)n1-c1ccccc1O | 0 | 0 | 0 | 0 | 0 | +
CCOC(=O)c1sc2nc3c(SCCC(=O)O)cc(C(=O)c4cc(OC)ccc4O)cn3c(=O)c2c1C | - | - | - | - | - | +
COc1ccccc1C1C2=C(CC(C)(C)CC2=O)N(CC(=O)O)C2=C1C(=O)CC(C)(C)C2 | 0 | 0 | 239 | 0 | 0 | 0
COc1ccccc1CCn1cnc2c3cc(C)ccc3n(C)c2c1=O | 0 | 0 | 0 | 0 | 0 | 0
O=c1[nH]c(CN(CCO)CCO)nc2c1C1(CCCCC1)Cc1ccccc1-2 | - | 42.3[may fluoresce violet] | 288.8[may fluoresce violet] | 0 | ? | 0
COc1cccc(N2CCN(S(=O)(=O)c3ccc4nc(-c5ccccc5)[nH]c4c3)CC2)c1 | 0 | - | 276.9[may fluoresce violet] | 0 | ? | 0

Screening results from PubChem.
